Here are results for 66 molecules from PubChem BioAssay AID1461 (National Center for Advancing Translational Sciences (NCATS), 2008).

The whole screen tested about 220,000 compounds, of which about 2,300 (1%) were called active. Inconclusive results (about 6%) are left out. The call rests on the fitted dose curve; in most records, active means well fitted inhibition curve with a large enough effect; inconclusive means small, poorly fitted or top-dose-only effect, or effect the other way; inactive means no such curve, though single readings can be large or run the other way. This excerpt belongs to a sample that is enriched for actives.
On the % scale 0 is the no-effect control and ±100 the full control effect; potency means the concentration at half of the fitted maximal effect.

Chain of Neuropeptide S receptor (Homo sapiens) (Q6W5P4 whole entry, looked up): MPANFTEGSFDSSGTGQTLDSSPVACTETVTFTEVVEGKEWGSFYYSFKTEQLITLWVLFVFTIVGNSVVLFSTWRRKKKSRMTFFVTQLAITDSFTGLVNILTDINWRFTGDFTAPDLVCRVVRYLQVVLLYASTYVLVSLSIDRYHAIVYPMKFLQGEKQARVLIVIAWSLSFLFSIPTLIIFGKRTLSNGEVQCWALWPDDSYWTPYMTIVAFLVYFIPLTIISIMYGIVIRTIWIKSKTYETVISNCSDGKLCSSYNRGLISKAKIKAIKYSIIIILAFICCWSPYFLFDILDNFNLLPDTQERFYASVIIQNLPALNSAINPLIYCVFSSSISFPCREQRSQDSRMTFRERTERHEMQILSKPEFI

This test addresses Neuropeptide S receptor (Homo sapiens) (UniProt Q6W5P4). The test is described as follows: qHTS Assay for Antagonists of the Neuropeptide S Receptor: cAMP Signal Transduction. Further: nearly all actives have a fitted effect of over 50% in size. The following applies: CHO-NPSR cells, cAMP TR-FRET, antagonist mode; series mostly up to 38.3 µM; activity change, negative = inhibition: at the top concentration. An excerpt:
NIH Chemical Genomics Center [NCGC] NIH Molecular Libraries Probe Production centers Network [MLPCN] MLPCN Grant: X01-DA026210-01 Assay Submitter (PI): Heilig, Markus Alexander NCGC Assay Overview: Neuropeptide S receptor (NPSR), previously known as GPR154, is a recently de-orphanized G protein coupled receptor. Its endogenous ligand is the 20 amino acids peptide Neuropeptide S (NPS). […] NPS and its receptor are found in various tissues. Specifically they are highly expressed in brain areas that have been implicated in modulation of arousal, stress and anxiety. Central administration of NPS in mice produces an unusual profile of activity by inducing wakefulness and arousal, while at the same time suppressing anxiety. Therefore, NPSR may represent a novel drug target for the treatment of sleep and anxiety disorders. To identify NPSR antagonists, we developed a cell-based cAMP assay. NPS can stimulate the production of cAMP in Chinese hamster ovary cells stably expressing NPS receptor. This change in intracellular cAMP level can be detected by a homogeneous LANCE cAMP assay based on the TR-FRET (time resolved fluorescence resonance energy transfer) between a europium-labeled cAMP tracer complex and a cAMP-specific antibody labeled with Alexa Fluor 647. The europium-labeled cAMP tracer complex is formed by the tight interaction between Biotin-cAMP (b-cAMP) and streptavidin labeled with Europium-W8044 chelate (Eu-SA). Light pulse at 320 nm excites the europium of the cAMP tracer and the energy emitted is transferred to the Alexa molecule bound to the cAMP antibody, generating a TR-FRET signal at 665 nm. Residual energy from the europium will produce a light at 620 nm. The native unlabeled cAMP from cell lysates competes with the europium-cAMP tracer for antibody binding and reversely reduces the emission signal of Alexa by interrupting FRET between the two labeled molecules. Both emission signals from the FRET donor (620 nm) and the acceptor (665 nm) can be detected by a plate reader in the TRF mode. Expression of result in fluorescence ratio (665 nm/620 nm) helps to normalize differences due to cell density and reagent dispensing. This assay was successfully optimized to a 1536-well plate format.
NCGC Assay Protocol Summary: A Chinese hamster ovary (CHO) cell line stably expressing the NPS receptor (CHO-NPSR) was obtained from Dr. Heilig lab at NIAAA and maintained in F-12 Kaighn's media (Invitrogen, Carlsbad, CA, 21127) supplemented with 10 % FBS, 100 units/ml penicillin, 100 ug/ml streptomycin and 250 ug/ml geneticin at 37C, 5% CO2 in a humidified atmosphere. Before the assay, aliquots of cells were frozen and stored at -135C. The assay was performed in 1536-well format. Data are reported for both the ratio of the two emission wavelengths, and also for the component 'donor' channel, Em2=620. Data were normalized to the controls for basal activity (DMSO only) and 100% inhibition (No NPS control). IC50 values were determined from concentration-response data modeled with the standard Hill equation. NPS 1536-well assay protocol: (1) Fresh or frozen CHO-NPSR cells were suspended in F-12 Kaighn's media supplemented with 10 % FBS, 100 units/ml penicillin and 100 ug/ml streptomycin. Cells were plated at 4 ul/well (1200 cells) to white, tissue culture treated 1536-well plates, and then cultured at 37C, 5 % CO2 for 16 to 30 hours. (2) Add 23 nl/well of compound in DMSO solution. The final titration for each compound was between 0.6 nM and 46 uM. (3) Add 1 ul of stimulation reagent (1X HBSS buffer, 5 mM HEPES, 0.1% BSA, 500 uM RO-201724 (Sigma-Aldrich, B8279), 1.5% Alexa 647-labeled anti-cAMP antibody (from Perkin Elmer), 100 nM NPS) (4) Incubation at 37C, 5 % CO2 for 60 min. (5) Add 1 ul/well detection reagent. Detection reagent was prepared by adding biotin labeled cAMP (4%), streptavidin labeled with Europium-W8044 chelate (1.33%) and TritonX-100 (1%) to detection buffer. […]
With `O=C(O)CC12CC3CC(C1)CC(n1ncc(NCc4ccc(F)cc4)c(Cl)c1=O)(C3)C2`, the “activity change, negative = inhibition” value was -4.32% (inactive).
Take `Cc1cc(-c2n[nH]c(=S)n2/N=C/c2ccco2)n[nH]1`: the “activity change, negative = inhibition” value was 2.84% (inactive).
Take `Cc1nc(=O)c(-c2ccccc2)c(C)n1-c1ccc(Br)cc1`: the “activity change, negative = inhibition” value was 1.88% (inactive).
Same read-out and setting: for `CC(NCc1ccccc1OC1CCCC1)c1ccccc1` (stereo unspecified) the value was -11.4% (inactive); for `Cc1ccc(C(=O)CS(C)(=O)=O)cc1`, -4.78% [at 46.1 µM] (inactive).
For the molecule `S=c1[nH]nc(-c2cccnc2)n1/N=C/C(Cl)=C\c1ccccc1`, the “activity change, negative = inhibition” value was -30.4% (inactive).
In the case of `CCCc1nc2c(C)cc(-c3nc4ccccc4n3C)cc2n1Cc1ccc(-c2ccccc2C(=O)O)cc1`, the Potency is 1.26 µM (active).
For the molecule `C#CCO[C@@H]1C[C@H](n2cnc3c(=O)[nH]c(NC(=O)C(C)C)nc32)O[C@@H]1CO`, the “activity change, negative = inhibition” value was 10.8% (inactive).
On the same count and under the same terms, next, `Cn1c(SCC(=O)N2CCOCC2)nnc1-c1ccc2ncccc2c1`: 7.2% (inactive); `O=C(CC(=O)Nc1ccc(Cl)c(Cl)c1)N/N=C/c1ccc(O)cc1`: 17.9% (inactive).
`Cc1ccc(C)c2[nH]c(=O)c(CN(Cc3cccnc3)C(=S)NCc3ccco3)cc12`: the “activity change, negative = inhibition” value is -30.5% (inactive).
On the same count and under the same terms, next, `COc1cc2c(cc1OC)C(/C=C/c1ccco1)=NCC2`: -41.7% (inactive); `N#C/C(=C1\CCCN1)c1nc(-c2ccccc2)cs1`: -23.6% [at 46.1 µM] (inactive).
Turning to `O=[N+]([O-])c1c(NCCO)cc(Sc2nc3ccccc3s2)c2nonc12`, the Potency is 10 µM (active).
As for `COc1cc(C(CCN2CCN(c3ccccc3)CC2)c2c(OC)cc(OC)c3ccc(=O)oc23)cc(OC)c1OC` (stereo unspecified), the Potency was 10 µM (active).
With `O=c1ccnc(Nc2ccc(Cl)cc2)[nH]1`, the “activity change, negative = inhibition” value was 1.3% [at 7.67 µM] (inactive).
For the molecule `CC(C)CCn1c(CN(C)Cc2ccccc2)nc2c1c(=O)n(C)c(=O)n2C`, the “activity change, negative = inhibition” value was -20.1% [at 46.1 µM] (inactive).
Still for that read-out and setting: for `Cc1ccc(C(=O)NNC2=Nc3cc([N+](=O)[O-])ccc3OC2)cc1` the value was -1.29% [at 7.67 µM] (inactive); for `COC(=O)c1cn(C(=O)c2ccc(Cl)cc2)c2ccccc12`, -27% (inactive); for `COCCn1c(CN(Cc2ccccc2)Cc2ccccc2)nc2c1c(=O)n(C)c(=O)n2C`, -20.7% [at 46.1 µM] (inactive).
In the case of `Cc1cc(C)c(C#N)c(SCc2[nH]nc3c2C(c2ccccc2)C(C#N)=C(N)O3)n1` (stereo unspecified), the activity change, negative = inhibition is -18.8% [at 46.1 µM] (inactive).
Same read-out and setting: next, `NC(=O)NC(=O)CSc1nc2cc([N+](=O)[O-])ccc2n1-c1cccc(C(F)(F)F)c1`: -43.8% (inactive); `Cc1cccc(NC(=O)c2sc(-c3ccccc3)nc2-c2ccc([N+](=O)[O-])cc2)c1`: -3.9% (inactive).
In the case of `CCOC(=O)c1ccc(NC(=O)c2nc[nH]c2C(=O)N[C@@H](CCCCNC(=O)OC(C)(C)C)C(=O)OC(C)(C)C)cc1`, the “activity change, negative = inhibition” value is -52.7% (inactive).
On to `CN(C)C(=S)Nc1ccc(Br)cc1Cl`, for which the “activity change, negative = inhibition” value is -9.99% (inactive).
Regarding `CCC(=O)/C(=C(/O)c1ccccc1)c1nc2ccccc2[nH]1`, the “activity change, negative = inhibition” value is 10% (inactive).
Consider `Cn1c(C(=O)O)ccc1S(=O)(=O)N(Cc1ccccc1)Cc1ccccc1`, for which the “activity change, negative = inhibition” value was 35.6% (inactive).
As to `CC1CC2=C(CC1/C=N/NC(N)=S)C(C)(C)CCC2` (stereo unspecified), the Potency was 12.6 µM (active).
With `COc1ccc(C2/C=C\CN(S(=O)(=O)c3cccs3)CC(=O)N2Cc2ccc(F)cc2)cc1` (stereo unspecified), the “activity change, negative = inhibition” value was -36.6% (inactive).
For `Cc1ccc(-c2c[n+](CC(=O)Nc3ccccc3)c3n2CCC3)cc1`, the “activity change, negative = inhibition” value is -1.52% (inactive).
Consider `Cc1ccccc1OCC(=O)Nc1ccc(N2CCN(C(=O)C(C)C)CC2)c(Cl)c1`, for which the Potency is 12.6 µM (active).
Regarding `Cc1ccc(NC(=O)/C(=C/c2ccc([N+](=O)[O-])cc2)NC(=O)c2ccccc2)cc1`, the “activity change, negative = inhibition” value was 7.14% (inactive).
Turning to `Cc1nc2nc(SCC(=O)c3ccccc3)[nH]c2cc1Br`, the “activity change, negative = inhibition” value is -26.3% (inactive).
Regarding `Cc1cc(C)c2[nH]c(=O)c(C(c3nnnn3Cc3ccc4c(c3)OCO4)N3CCCC3)cc2c1` (stereo unspecified), the “activity change, negative = inhibition” value is -22.9% [at 46.1 µM] (inactive).
As to `Cc1cc(-c2nc(C)c(-c3nnc(SCC(=O)Nc4ccccc4)n3C)s2)no1`, the “activity change, negative = inhibition” value is 5.55% (inactive).
In the case of `CC(=O)Nc1ccc(CC#N)cc1`, the “activity change, negative = inhibition” value was -15.3% (inactive).
For `COc1ccccc1C1/C(=C(/O)c2ccc(OC(C)C)cc2)C(=O)C(=O)N1c1cc(C)on1` (stereo unspecified), the activity change, negative = inhibition is -10.3% [at 46.1 µM] (inactive).
Turning to `CCC1=NN2C(=N)/C(=C/c3cc(C)n(-c4ccccc4)c3C)C(=O)N=C2S1`, the “activity change, negative = inhibition” value is 19.1% (inactive).
For the molecule `COc1ccc(N2C(=O)c3ccccc3NC2c2ccc(OC)c(CN3CCOCC3)c2)cc1` (stereo unspecified), the “activity change, negative = inhibition” value was -35.7% (inactive).
On to `O=C(CC(O)(C(F)(F)F)C(F)(F)F)Nc1ccc(Cl)c(Cl)c1`, for which the Potency is 6.31 µM (active).
On to `Oc1[nH]c2ccc(Br)cc2c1N=Nc1nn[nH]n1`, for which the “activity change, negative = inhibition” value was -16.6% (inactive).
In the case of `Cc1cccc2cc(CN(Cc3ccc4c(c3)OCO4)Cc3nnnn3C3CCCC3)c(=O)[nH]c12`, the Potency is 12.6 µM (active).
On to `N/C(=N\OC(=O)CCn1cccc(C(F)(F)F)c1=O)c1ccc(OC(F)(F)F)cc1`, for which the “activity change, negative = inhibition” value is -8.1% (inactive).
For `O=C(Cc1nc2ccccc2[nH]c1=O)c1ccc(Cl)cc1`, the “activity change, negative = inhibition” value is 14.9% (inactive).
With `O=C(Nc1ccc2c(c1)OCCO2)c1ccoc1`, the “activity change, negative = inhibition” value is -1.7% (inactive).
Consider `Cc1oc(C(N)=O)cc1COc1ccc(C(N)=O)cc1`, for which the “activity change, negative = inhibition” value is 11.4% (inactive).
`O=C(NC(Nc1nc2ccc([N+](=O)[O-])cc2s1)(C(F)(F)F)C(F)(F)F)c1ccccc1`: the Potency was 3.98 µM (active).
Turning to `CCOC(=O)c1cc(NC(=O)c2ccc(Cl)cc2)c(=O)oc1-c1ccccc1`, the “activity change, negative = inhibition” value was -9.77% [at 46.1 µM] (inactive).
With `Cc1ccc(CSCC(N)C(=O)O)cc1` (stereo unspecified), the “activity change, negative = inhibition” value is 22.8% (inactive).
For the molecule `CN(c1ccccn1)c1ncnc2[nH]ncc12`, the “activity change, negative = inhibition” value was -6.2% (inactive).
On to `O=C(Nc1ccc(Sc2ccc(Br)cc2)cc1)c1ccco1`, for which the “activity change, negative = inhibition” value was -22.6% [at 46.1 µM] (inactive).
With `Cc1cc(C)c2c3c(sc2n1)C(c1ccccc1)C(C#N)=C(N)O3` (stereo unspecified), the Potency was 10 µM (active).
Take `CC(=O)Nc1ccc(NC(=O)CSc2ncnc3c2cnn3Cc2ccccc2)cc1`: the “activity change, negative = inhibition” value was 4.76% (inactive).
For the molecule `CC1(C)Cc2nc3sc4c(SCC(=O)NC(c5ccccc5)c5ccccc5)ncnc4c3cc2CO1`, the Potency was 1.26 µM (active).
On to `Nc1scc[n+]1Cc1cccc2cccnc12`, for which the “activity change, negative = inhibition” value was -4.76% (inactive).
The same measure, in the same setting: next, `COCCN(Cc1cc2cc3c(cc2nc1Cl)OCO3)C(=O)c1cccc(C)c1`: -4.29% (inactive).
Regarding `COc1ccc(/C=C/c2nnc(NC(=O)C(C)C)s2)cc1`, the “activity change, negative = inhibition” value was 1.52% (inactive).
Take `O=C(CN1CCCCC1)Nc1ccccc1Cl`: the “activity change, negative = inhibition” value is -3.09% (inactive).
For `N#C/C(=C\N1CCOCC1)S(=O)(=O)c1ccc(Cl)cc1`, the “activity change, negative = inhibition” value was 14.9% (inactive).
For `O=C(C[n+]1ccc2c(c1)nnn2-c1ccccc1)c1ccc(Cl)cc1`, the “activity change, negative = inhibition” value is -24.3% (inactive).
Take `Cc1nc(CNS(=O)(=O)c2cc([N+](=O)[O-])ccc2C)cs1`: the “activity change, negative = inhibition” value is 19.2% (inactive).
In the case of `COc1ccc(CN2C(=O)C(C)S/C2=N/N=C/c2ccco2)cc1` (stereo unspecified), the “activity change, negative = inhibition” value was -9.94% (inactive).
As to `Cc1ccccc1NC(=O)c1ccccc1`, the “activity change, negative = inhibition” value is -0.671% [at 46.1 µM] (inactive).
As to `COc1ccccc1P(=O)(c1ccccc1)c1ccccc1NC(C)=O` (stereo unspecified), the “activity change, negative = inhibition” value is 17.4% (inactive).
In the case of `CCOC(=O)CC1C(=O)NCCN1c1nc2c(C)cccn2c(=O)c1/C=C1\SC(=S)N(C(C)CC)C1=O` (stereo unspecified), the Potency is 12.6 µM (active).
With `CC1=CC2=NC(=O)/C(=C/c3coc4ccccc4c3=O)C(=N)N2O1`, the “activity change, negative = inhibition” value is 43.2% (inactive).
